According to PubChem BioAssay:
For some assays here: Potency and affinity values are given separately. Activity calls are given as the source filed them. The rule behind the calls is not given here.

Target: Plasmodium falciparum protein kinase 6 (PK6, PF3D7_1337100) (UniProt Q8IDW1)
Experiment: PfPK6 kinase inhibitors, biochemical, TCAMS library (AID 1159586)
Settings: recombinant PfPK6, Kinase-Glo ATP depletion luminescence

Chain of Plasmodium falciparum protein kinase 6 (PK6, PF3D7_1337100) (Q8IDW1 1-305): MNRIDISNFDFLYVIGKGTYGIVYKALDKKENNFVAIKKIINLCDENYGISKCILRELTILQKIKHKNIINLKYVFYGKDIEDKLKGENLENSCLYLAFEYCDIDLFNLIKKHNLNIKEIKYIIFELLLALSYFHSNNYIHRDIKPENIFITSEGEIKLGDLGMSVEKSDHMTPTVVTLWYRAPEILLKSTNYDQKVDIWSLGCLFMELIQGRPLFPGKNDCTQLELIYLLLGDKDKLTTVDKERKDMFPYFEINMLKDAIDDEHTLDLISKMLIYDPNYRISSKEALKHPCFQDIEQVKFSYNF

outcome, inactive:
O=c1cc(NC[C@@H]2CCC[C@@H]2NCc2ccc(Cl)c(Cl)c2)[nH]c2ccccc12
O=C(NCCN1CCN(S(=O)(=O)c2ccc(OC3CCNCC3)c(Br)c2)CC1)c1ccc(Cl)c(Cl)c1
CCc1ccc(N2C(N)=NC(N)=NC2(C)C)cc1
CN1CCN(c2ccnc3ccc(NC(=O)Nc4ccc5c(c4)CCCC5=O)cc23)CC1
CCOC(=O)c1[nH]c2ccc(F)cc2c1NC(=O)CN1CCN(c2cccc(C(F)(F)F)c2)CC1
COc1ccc(CN2CCCN(Cc3cccc(C(=O)Nc4ccc(C)c(F)c4)c3)CC2)cc1
O=C(NCCCCN1CCC(c2ccc3ccccc3c2O)CC1)c1ccc(-c2ccc(Cl)cc2)cc1
CN(C)Cc1ccc(-c2cc3ncnc(Nc4ccc(OCc5cccc(F)c5)c(Cl)c4)c3s2)[nH]1
CN(C)CCN(C)Cc1ccc(-c2ccc(NC(=O)c3cccc(Cl)c3)cc2)cc1
COc1cc(NC(=O)c2ccc3oc4ccccc4c3c2)ccc1OCCN1CCCCC1
COc1ccc(CN(C)CCOc2ccc(NC(=O)c3cccc4c(=O)cc(-c5ccccc5)[nH]c34)cc2)cc1OC
CC(=O)Nc1ccc(Nc2c3ccccc3nc3ccccc23)cc1
CN1C(=O)C(=O)N(CCCCCON=C(N)N)C1=S
CCN1CCN(CCCNc2ccnc3cc(Cl)ccc23)CC1
CS(=O)(=O)CCNCc1cccc(-c2cc3c(Nc4ccc(OCc5ccccc5)cc4)ncnc3cn2)c1
COc1ccc(CNCc2ccc(-c3ccc(-c4nc5ccc(C(F)(F)F)cc5[nH]4)cc3)cc2)cc1
Cc1cc(-c2cccc3c(C(=O)N4CCc5cc6nccc(N7CCN8CCC[C@H]8C7)c6cc54)cccc23)cc(C)n1
Nc1nc2c(ncn2COC2COP(=O)(O)OC2)c(=O)[nH]1 (stereo not given)
O=C(CCN(Cc1ccco1)c1nc(-c2ccc(F)cc2)nc2ccccc12)NC1CC1
O=C(Nc1cccc(-c2ccc(-c3nc4ccc(C(F)(F)F)cc4[nH]3)cc2)c1)Nc1ccc(F)c(F)c1F
Cc1nc(N)nc(N)c1C#CC1CCCC1
Cn1ncc2ccc(Nc3nccc(-c4ccc5c(c4)c(N)nn5C)n3)cc21
Clc1ccccc1CNc1noc(-c2sccc2Br)n1
CN1CCC(Oc2cc(CN3CC[C@H](NC(=O)c4ccc(Cl)c(Cl)c4)C3)ccc2I)C1 (stereo not given in full)
CCc1cn2c3c(cc(C(=O)N[C@@H](Cc4ccccc4)[C@H](O)CNC4CCCCC4)cc13)N(CC)S(=O)(=O)CC2
CN1CCN(c2nc(NCCNc3ccc([N+](=O)[O-])cc3)c3ccccc3n2)CC1
O=S(=O)(NCCN1CCCC1)c1ccc(-c2ccc(CN3Cc4ccccc4C3)cc2)s1
CSc1c(CNCCCNc2cc(=O)c3ccccc3[nH]2)[nH]c2ccccc12
CN1CCC(NCc2ccc(-c3cccc(S(=O)(=O)NCc4ccccc4)c3)cc2)CC1
COc1ccc(-c2ccnc(-c3cccc(-c4ccccn4)n3)c2)cc1
CC1CN(c2ccc(C(=O)NCC3CC3)cc2NC(=O)OCc2ccccc2)CC(C)O1 (stereo not given)
Cc1noc(=O)c2ccc(NC(=O)C(O)(CSc3ccccc3)CC(C)C)cc12 (stereo not given)
CCCCOP(=O)(COc1ccc(CCN(CC(O)COc2cccc3[nH]c4ccccc4c23)CC(O)COc2cccc3[nH]c4ccccc4c23)cc1)C1CCCCC1 (stereo not given)
COc1ccc(NC(=O)Nc2cccc(-c3ccncc3)c2)cc1N1CCN(C)CC1
CC(=O)c1c[nH]c2ccc(/C=C/C(=O)NC3CCC(CCN4CCc5ccc(C#N)cc5CC4)CC3)cc12 (stereo not given)
c1ccc(COc2ccnc(NCCCOc3cccc(CN4CCCCC4)c3)c2)cc1
Cc1cccc(OCC(=O)Nc2cccc(NC(=O)COc3cccc(C)c3)n2)c1
Cn1nc(-c2ccccc2F)c2cc(C(=O)Nc3cccnc3)sc21
CCN(CC)CCCSc1ccc(-c2ccc(SCCCN(CC)CC)cc2)cc1
COCCCNc1sc(S(=O)(=O)c2ccccc2)nc1S(=O)(=O)c1ccc(C)cc1

Target: Protein kinase 7 (PK7), Plasmodium falciparum 3D7 (PF3D7_0213400) (UniProt Q7YTF7)
Sequence (Q7YTF7 1-343): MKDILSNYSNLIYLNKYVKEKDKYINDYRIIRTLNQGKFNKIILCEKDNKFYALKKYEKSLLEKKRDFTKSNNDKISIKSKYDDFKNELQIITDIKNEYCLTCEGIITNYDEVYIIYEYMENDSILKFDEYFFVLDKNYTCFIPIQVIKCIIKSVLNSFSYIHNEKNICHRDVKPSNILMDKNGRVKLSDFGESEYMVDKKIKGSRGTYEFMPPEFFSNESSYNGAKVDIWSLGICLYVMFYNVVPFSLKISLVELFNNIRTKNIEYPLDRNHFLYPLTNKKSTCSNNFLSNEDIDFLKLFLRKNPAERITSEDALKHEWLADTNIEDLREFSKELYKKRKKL
Experiment: inhibition of Plasmodium PK7 catalytic activity – biochemical, TCAMS antimalarial set, Kinase-Glo luminescence (AID 1159587)
Settings: recombinant PfPK7, Kinase-Glo ATP depletion luminescence

outcome, inactive:
O=c1cc(NC[C@@H]2CCC[C@@H]2NCc2ccc(Cl)c(Cl)c2)[nH]c2ccccc12
O=C(NCCN1CCN(S(=O)(=O)c2ccc(OC3CCNCC3)c(Br)c2)CC1)c1ccc(Cl)c(Cl)c1
CCc1ccc(N2C(N)=NC(N)=NC2(C)C)cc1
CN1CCN(c2ccnc3ccc(NC(=O)Nc4ccc5c(c4)CCCC5=O)cc23)CC1
CCOC(=O)c1[nH]c2ccc(F)cc2c1NC(=O)CN1CCN(c2cccc(C(F)(F)F)c2)CC1
COc1ccc(CN2CCCN(Cc3cccc(C(=O)Nc4ccc(C)c(F)c4)c3)CC2)cc1
O=C(NCCCCN1CCC(c2ccc3ccccc3c2O)CC1)c1ccc(-c2ccc(Cl)cc2)cc1
CN(C)Cc1ccc(-c2cc3ncnc(Nc4ccc(OCc5cccc(F)c5)c(Cl)c4)c3s2)[nH]1
CN(C)CCN(C)Cc1ccc(-c2ccc(NC(=O)c3cccc(Cl)c3)cc2)cc1
COc1cc(NC(=O)c2ccc3oc4ccccc4c3c2)ccc1OCCN1CCCCC1
COc1ccc(CN(C)CCOc2ccc(NC(=O)c3cccc4c(=O)cc(-c5ccccc5)[nH]c34)cc2)cc1OC
CC(=O)Nc1ccc(Nc2c3ccccc3nc3ccccc23)cc1
CN1C(=O)C(=O)N(CCCCCON=C(N)N)C1=S
CCN1CCN(CCCNc2ccnc3cc(Cl)ccc23)CC1
CS(=O)(=O)CCNCc1cccc(-c2cc3c(Nc4ccc(OCc5ccccc5)cc4)ncnc3cn2)c1
COc1ccc(CNCc2ccc(-c3ccc(-c4nc5ccc(C(F)(F)F)cc5[nH]4)cc3)cc2)cc1
Cc1cc(-c2cccc3c(C(=O)N4CCc5cc6nccc(N7CCN8CCC[C@H]8C7)c6cc54)cccc23)cc(C)n1
Nc1nc2c(ncn2COC2COP(=O)(O)OC2)c(=O)[nH]1 (stereo not given)
O=C(CCN(Cc1ccco1)c1nc(-c2ccc(F)cc2)nc2ccccc12)NC1CC1
O=C(Nc1cccc(-c2ccc(-c3nc4ccc(C(F)(F)F)cc4[nH]3)cc2)c1)Nc1ccc(F)c(F)c1F
Cc1nc(N)nc(N)c1C#CC1CCCC1
Cn1ncc2ccc(Nc3nccc(-c4ccc5c(c4)c(N)nn5C)n3)cc21
Clc1ccccc1CNc1noc(-c2sccc2Br)n1
CN1CCC(Oc2cc(CN3CC[C@H](NC(=O)c4ccc(Cl)c(Cl)c4)C3)ccc2I)C1 (stereo not given in full)
CCc1cn2c3c(cc(C(=O)N[C@@H](Cc4ccccc4)[C@H](O)CNC4CCCCC4)cc13)N(CC)S(=O)(=O)CC2
CN1CCN(c2nc(NCCNc3ccc([N+](=O)[O-])cc3)c3ccccc3n2)CC1
O=S(=O)(NCCN1CCCC1)c1ccc(-c2ccc(CN3Cc4ccccc4C3)cc2)s1
CSc1c(CNCCCNc2cc(=O)c3ccccc3[nH]2)[nH]c2ccccc12
CN1CCC(NCc2ccc(-c3cccc(S(=O)(=O)NCc4ccccc4)c3)cc2)CC1
COc1ccc(-c2ccnc(-c3cccc(-c4ccccn4)n3)c2)cc1
CC1CN(c2ccc(C(=O)NCC3CC3)cc2NC(=O)OCc2ccccc2)CC(C)O1 (stereo not given)
Cc1noc(=O)c2ccc(NC(=O)C(O)(CSc3ccccc3)CC(C)C)cc12 (stereo not given)
CCCCOP(=O)(COc1ccc(CCN(CC(O)COc2cccc3[nH]c4ccccc4c23)CC(O)COc2cccc3[nH]c4ccccc4c23)cc1)C1CCCCC1 (stereo not given)
COc1ccc(NC(=O)Nc2cccc(-c3ccncc3)c2)cc1N1CCN(C)CC1
CC(=O)c1c[nH]c2ccc(/C=C/C(=O)NC3CCC(CCN4CCc5ccc(C#N)cc5CC4)CC3)cc12 (stereo not given)
c1ccc(COc2ccnc(NCCCOc3cccc(CN4CCCCC4)c3)c2)cc1
Cc1cccc(OCC(=O)Nc2cccc(NC(=O)COc3cccc(C)c3)n2)c1
Cn1nc(-c2ccccc2F)c2cc(C(=O)Nc3cccnc3)sc21
CCN(CC)CCCSc1ccc(-c2ccc(SCCCN(CC)CC)cc2)cc1
COCCCNc1sc(S(=O)(=O)c2ccccc2)nc1S(=O)(=O)c1ccc(C)cc1
